Assay results: the supplement of paper PMC13380429

Tested on: Vero E6 infected with SARS-CoV-2
Test: inhibition of SARS-CoV-2 cytopathic effect; higher = more antiviral protection, active = above 15
Details: 48 h

Measured: inhibition of SARS-CoV-2 cytopathic effect

CO/N=C(\C(=O)N[C@@H]1C(=O)N2C(C(=O)[O-])=C(C[N+]3(C)CCCC3)CS[C@H]12)c1csc(N)n1 [cefepime]
inactive: 1 nM 0.86% | 8.33 nM 1.89% | 100 nM 2.66% | 833.33 nM 3.19% | 10000 nM 1.42%

COc1ccc(Nc2ncnc3ccc(OC)cc23)cc1
inactive: 1 nM 4.07% | 8.33 nM 6.4% | 100 nM 6.26% | 833.33 nM 1.4% | 10000 nM -3.12%

Oc1ccc2c3c1O[C@H]1c4oc5ccccc5c4C[C@@]4(O)[C@@H](C2)N(CC2CC2)CC[C@]314 [naltriben]
inactive: 1 nM 0.92% | 8.33 nM -0.89% | 100 nM 0.12% | 833.33 nM -0.45% | 10000 nM -2.94%

Cn1c(-c2ccccc2)nnc1S(C)(=O)=O
inactive: 1 nM 2.45% | 8.33 nM -0.41% | 100 nM 0.33% | 833.33 nM -0.57% | 10000 nM 2.92%

CC[C@]12CCCN3CCc4c(n(c5ccccc45)C(=O)C1)[C@@H]32 [vinburnine]
inactive: 1 nM -4.83% | 8.33 nM -3.72% | 100 nM -1.1% | 833.33 nM 0.35% | 10000 nM -0.52%

Nc1ncnc2[nH]nc(Nc3ccc(F)cc3)c12
inactive: 1 nM -2.32% | 8.33 nM -2.2% | 100 nM -2.66% | 833.33 nM -0.59% | 10000 nM -5.26%

CC(C)Nc1cccnc1N1CCN(C(=O)c2cc3cc(NS(C)(=O)=O)ccc3[nH]2)CC1 [delavirdine]
inactive: 1 nM -1.49% | 8.33 nM -0.85% | 100 nM 1.56% | 833.33 nM 1.65% | 10000 nM 2.87%

COC(=O)Nc1nc2cc(C(=O)c3cccs3)ccc2[nH]1 [nocodazole]
inactive: 1 nM 2.2% | 8.33 nM 3.05% | 100 nM 0.53% | 833.33 nM 1.99% | 10000 nM -1.47%

c1ccc(OCc2ccc(CCCN3CCOCC3)cc2)cc1 [fomocaine]
inactive: 1 nM 0.24% | 8.33 nM 1.88% | 100 nM 1.23% | 833.33 nM -0.27% | 10000 nM 3.83%

O=C(NCc1ccc(OC(F)(F)F)cc1)C1c2ccccc2C(=O)N1C1CCOCC1 (stereo not given)
inactive: 1 nM -3.69% | 8.33 nM -4.75% | 100 nM -1.62% | 833.33 nM -1.7% | 10000 nM 2.59%

O=C(Nc1ccccc1)N1CCC(Cc2cnc3ccccc3c2)CC1
inactive: 1 nM -0.99% | 8.33 nM -0.47% | 100 nM 0.72% | 833.33 nM -0.2% | 10000 nM -1.47%

CCCCOc1ccc(CC(=O)NO)cc1 [bufexamac]
inactive: 1 nM 0.27% | 8.33 nM -0.68% | 100 nM 0.49% | 833.33 nM 0% | 10000 nM 0.42%

Cc1[nH]c2ccc(F)cc2c1-c1nc2c3cccnc3c3ncccc3c2[nH]1
inactive: 1 nM 0.2% | 8.33 nM 1.01% | 100 nM 0.29% | 833.33 nM -0.86% | 10000 nM 2.7%

C[C@]12CC[C@H](O)C[C@H]1CC[C@@H]1[C@@H]2CC[C@]2(C)[C@@H](c3ccc(=O)oc3)C[C@H]3O[C@]132 [resibufogenin]
inactive: 1 nM -0.2% | 8.33 nM -2.33% | 100 nM -5.86% | 833.33 nM -20.4% | 10000 nM -20.4%

C=C1CC[C@H](O)C/C1=C/C=C1\CCC[C@]2(C)[C@@H]([C@H](C)/C=C/[C@H](C)C(C)C)CC[C@@H]12 [ergocalciferol]
inactive: 1 nM 0.88% | 8.33 nM 0.86% | 100 nM 0.95% | 833.33 nM 0.55% | 10000 nM 0.72%

C=C1/C(=C\C=C2/CCC[C@]3(C)[C@@H]([C@H](C)CC[C@@H](O)C(C)C)CC[C@@H]23)C[C@@H](O)C[C@@H]1O [tacalcitol]
inactive: 1 nM -1.15% | 8.33 nM -0.65% | 100 nM 1.63% | 833.33 nM 1.18% | 10000 nM 1.31%

C[C@@H]1CC(=O)c2c(ccc3c2C(=O)c2cccc(O)c2C3=O)C1 [ochromycinone]
inactive: 1 nM -3.4% | 8.33 nM -1.61% | 100 nM -3.55% | 833.33 nM -1.87% | 10000 nM -3.84%

Cc1cc(OCc2nc(-c3ccccc3Cl)cs2)ccc1OCC(=O)O [GPR120-modulator-1]
inactive: 1 nM -0.13% | 8.33 nM 2.43% | 100 nM -1.19% | 833.33 nM -1.62% | 10000 nM -2.32%
